Assay [1] addresses Cellular tumor antigen p53 (Homo sapiens) (UniProt P04637). Kind of assay: Primary qHTS for small molecule compounds that upregulate eGFP-tagged delta133p53alpha (in N-terminal) cells. (AID 2060322). Further: nearly all actives have a fitted effect of over 75% in size. Further: potency means the concentration at half of the fitted maximal effect.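 On activation: cells pre-induced with doxycycline then dosed without doxycycline; series mostly up to about 56 µM; 0% = DMSO vehicle and 100% = reference activator.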 The following applies: NCI-H358 eGFP-delta133p53alpha fluorescence, 24 h; activation: stronger effect = higher value. In outline: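 NCI-H358 cells pre-induced 24 h with 10 ng/ml doxycycline for eGFP-delta133p53alpha, plated dox-free and exposed 24 h at 37C to titrated compounds. Fixed, Hoechst-stained; gated GFP peak intensity by laser scanning cytometry, normalized to DMSO (0%) and 57.5 uM 5-azacytidine (100%).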
(In qHTS, concentration-response curves come from the screen itself.)

Assay [2] has the same target. Kind of assay: Primary qHTS for small molecule compounds that upregulate eGFP-tagged delta133p53alpha (in C-terminal) cells. (AID 2060324). Further: potency means the concentration at half of the fitted maximal effect. Put shortly:
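Concentration-response screen: compounds titrated onto pre-induced NCI-H358 D133p53a-eGFP cells, incubated one day, fixed with 3.5% PFA. Per-cell GFP peak intensity was gated, then normalized against intraplate controls.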

Assay [3] deals with Aldehyde dehydrogenase, mitochondrial (Homo sapiens) (UniProt P05091). Description: qHTS for Inhibitors of the Aldehyde Dehydrogenase Family (ALDH2) Validation screens (AID 2061302; active means well fitted inhibition curve with a large enough effect; title and protocol of this record describe different tests; further: potency means the concentration at half of the fitted maximal effect).
For assay [4], the target named is Retinaldehyde dehydrogenase 3 (Homo sapiens) (UniProt P47895). Description: qHTS for Inhibitors of the Aldehyde Dehydrogenase Family (ALDH1A3) Validation screen (AID 2061312). Further: nearly all actives have a fitted effect of over 45% in size. Further: potency means the concentration at half of the fitted maximal effect.
The nature of assay [5]: BET inhibitor-based combinations targeting novel dependencies in MECOM-rearranged (r) AML: SET-2 cell line (AID 2202231). Further: nearly all actives have a fitted effect of over 35% in size. Further: potency means the concentration at half of the fitted maximal effect.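 On viability: plate controls were DMSO treated cells for no effect and wells without cells for full effect.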 The following applies: SET-2 AML cells viability, CellTiter-Glo luminescence, 48 h; viability: stronger effect = lower value, concentration not given here. In outline:
(§1)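 AML cell lines seeded at 500 cells/well, treated with 11-point dose curves for 48 h. Viability by CellTiter-Glo luminescence, normalised to DMSO and empty wells; activity expressed as AUC and per-cell-line Z-transformed AUC.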
A general note: Cellular ATP, detected with luciferase, serves as a proxy for viable cell number.

Assay [6] is described as follows: BET inhibitor-based combinations targeting novel dependencies in MECOM-rearranged (r) AML: MV-4-11 cell line (AID 2202233). Further: nearly all actives have a fitted effect of over 45% in size. Further: potency means the concentration at half of the fitted maximal effect. Put shortly: (§2)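 Cells at 500/well were exposed for 48 hr to MIPE v5.0 drugs as 11-point dose curves. Viability was read by CellTiter-Glo luminescence and normalized to DMSO and empty-well controls. Activity was expressed as AUC and per-cell-line Z-AUC.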

The nature of assay [7]: BET inhibitor-based combinations targeting novel dependencies in MECOM-rearranged (r) AML: HNT-34 cell line (AID 2202234). Further: nearly all actives have a fitted effect of over 35% in size. Further: potency means the concentration at half of the fitted maximal effect. In outline:
as §2

A short description of assay [8]: BET inhibitor-based combinations targeting novel dependencies in MECOM-rearranged (r) AML: UCSD-AML1 cell line (AID 2202235). Further: nearly all actives have a fitted effect of over 40% in size. Further: potency means the concentration at half of the fitted maximal effect. Put shortly: as §2
Assay [9] can be described thus: BET inhibitor-based combinations targeting novel dependencies in MECOM-rearranged (r) AML: AML-191 cell line (AID 2202236; further: nearly all actives have a fitted effect of over 35% in size; further: potency means the concentration at half of the fitted maximal effect). Put shortly: as §1
In assay [10] the target is Retinaldehyde dehydrogenase 3 (Homo sapiens) (UniProt P47895). Description: qHTS for Inhibitors of the Aldehyde Dehydrogenase Family (ALDH1A3) Confirmatory screens (AID 2061311). Further: nearly all actives have a fitted effect of over 60% in size. Further: potency means the concentration at half of the fitted maximal effect.
Assay [11] addresses Retinal dehydrogenase 2 (Homo sapiens) (UniProt O94788). Kind of assay: qHTS for Inhibitors of the Aldehyde Dehydrogenase Family (ALDH1A2) Confirmation screens (AID 2061314). Further: nearly all actives have a fitted effect of over 65% in size. Further: potency means the concentration at half of the fitted maximal effect.
Assay [12] concerns the target Aldehyde dehydrogenase, mitochondrial (Homo sapiens) (UniProt P05091). Kind of assay: qHTS for Inhibitors of the Aldehyde Dehydrogenase Family (ALDH2) Confirmatory screens (AID 2061303; active means well fitted inhibition curve with a large enough effect; title and protocol of this record describe different tests; further: on the % scale 0 is the no-effect control and ±100 the full control effect; nearly all actives have a fitted effect of over 45% in size).
Assay [13] in a line: qHTS for Inhibitors of the Aldehyde Dehydrogenase Family (ALDH1A2, ALDH1A3, ALDH2, ALDH3A1) (AID 2061307). Further: nearly all actives have a fitted effect of over 50% in size.
A short description of assay [14]: BET inhibitor-based combinations targeting novel dependencies in MECOM-rearranged (r) AML: AML-194 cell line (AID 2202237;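 further: plate controls were vehicle wells for no effect and wells without cells for full effect; nearly all actives have a fitted effect of over 40% in size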). Put shortly:
as §1

Assay [15] concerns the target Aldehyde dehydrogenase 1A1 (Homo sapiens) (UniProt P00352). Description: qHTS for Inhibitors of the Aldehyde Dehydrogenase Family (ALDH1A1) Confirmatory screens (AID 2061316). Further: potency means the concentration at half of the fitted maximal effect; nearly all actives have a fitted effect of over 65% in size.
Assay [16] has as its target Aldehyde dehydrogenase, mitochondrial (Homo sapiens) (UniProt P05091). Kind of assay: qHTS for Inhibitors of the Aldehyde Dehydrogenase Family (ALDH2) Primary screen (AID 2061308).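 Further: plate controls were vehicle for no effect and reference inhibitor for full effect; nearly all actives have a fitted effect of over 55% in size.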
Assay [17] addresses Retinaldehyde dehydrogenase 3 (Homo sapiens) (UniProt P47895). Kind of assay: qHTS for Inhibitors of the Aldehyde Dehydrogenase Family (ALDH1A3) Primary screen (AID 2061315).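 Further: plate controls were DMSO vehicle for no effect and reference inhibitor for full effect.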
Assay [18] can be described thus: BET inhibitor-based combinations targeting novel dependencies in MECOM-rearranged (r) AML: OCI-AML3 cell line (AID 2202232).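 Further: series mostly up to about 46 µM; plate controls were DMSO vehicle wells for no effect and wells without cells for full effect; nearly all actives have a fitted effect of over 35% in size.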 Particulars: Potency: OCI-AML3 viability. In outline:
as §1

Where “and” joins values, the source holds several entries; their conditions need not be identical. Equal values may be shown once. Inconclusive results are not listed. More than one record can exist for a structure, and the calls need not agree. Calls of active or inactive are those of the source. Unless noted, the call rests on the fitted dose curve; in most records, active means well fitted curve in the direction sought with a large enough effect; inconclusive means small, poorly fitted or top-dose-only effect, or another doubt; inactive means no such curve, though single readings can be large; an effect the other way counts as inactive or inconclusive.

Cellular tumor antigen p53 (Homo sapiens), sequence (P04637 whole entry, looked up): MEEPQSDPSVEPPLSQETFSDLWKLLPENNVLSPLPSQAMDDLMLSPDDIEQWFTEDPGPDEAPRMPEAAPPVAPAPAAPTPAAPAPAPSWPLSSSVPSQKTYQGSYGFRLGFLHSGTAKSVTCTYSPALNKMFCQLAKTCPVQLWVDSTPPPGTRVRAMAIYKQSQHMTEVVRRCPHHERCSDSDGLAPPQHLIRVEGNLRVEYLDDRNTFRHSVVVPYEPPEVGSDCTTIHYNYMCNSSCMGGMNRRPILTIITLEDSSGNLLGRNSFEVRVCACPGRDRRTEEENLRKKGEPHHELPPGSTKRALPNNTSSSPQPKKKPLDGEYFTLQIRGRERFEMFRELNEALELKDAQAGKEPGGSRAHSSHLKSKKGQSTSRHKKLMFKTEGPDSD

For the compound `Oc1ccc2c3c1O[C@H]1c4[nH]c5c(c4C[C@@]4(O)[C@@H](C2)N(CC2CC2)CC[C@]314)C[C@@]1(O)[C@H]2Cc3ccc(O)c4c3[C@@]1(CCN2CC1CC1)[C@H]5O4`, the activation in assay [1] is 26.8% (inactive) and -10.8% (inactive). The Potency result in assay [2], in assay [3] and in assay [4] was “inactive” throughout.
Take `NCCc1c[nH]c2ccc(C(N)=O)cc12`: the activation in [1] is -19.7% (inactive). Also, the Potency result in assay [2], in assay [3] and in [4] was “inactive” in each case.
On to `C[C@H](N)CN1CCc2ccc(Br)cc21`, for which the activation in assay [1] was 5.22% (inactive). Also, the Potency entry in assay [2], in [3] and in [4] was “inactive” each time.
Regarding `CC[C@@]1(O)C(=O)OCc2c1cc1n(c2=O)Cc2cc3ccccc3nc2-1`, the Potency in assay [1] is 1.09 µM (active); in assay [2], 3.79 µM (active); in assay [5], 0.0132 µM (active); in [6], 0.0074 µM (active); in [7] it was 0.0053 µM (active); in assay [8] it was 0.0105 µM (active). For the same compound, the Potency in assay [9] was 0.0209 µM (active). In addition, the Potency entry in assay [3] was “inactive”.
On to `CC(N)Cc1c[nH]c2ccc(OCc3cccs3)cc12` (configuration not stated), for which, in assay [1], the activation is -31.9% (inactive). In addition, the Potency result in assay [2], in assay [3] and in assay [4] was “inactive” each time.
For the compound `CC(C)NP(=O)(NC(C)C)OP(=O)(NC(C)C)NC(C)C`, the activation in assay [1] was -39% (inactive). In addition, the Potency entry in assay [2], in [3] and in [4] was “inactive” each time.
Take `CN1CC[C@@]2(C)c3cc(O)ccc3N(C)C12` (some centres not stated): the activation in assay [1] was -31.1% (inactive). Further, the Potency entry in assay [2] is “inactive”. Also, the Potency is 10.1 µM (active) in assay [10] and 4.49 µM (active) in assay [11].
Take `CN1CC[C@@]2(C)c3cc(OC(=O)Nc4ccccc4)ccc3N(C)[C@@H]12`: the activation in assay [1] is 26.7% (inactive). In addition, the Potency entry in [2] and in assay [12] was “inactive” each time. The Potency in [13] is 8.96 µM (active); in assay [10] it was “inactive and 7.98 µM (active)”; in assay [11], “inactive and 5.65 µM (active)”.
For the compound `C[N+]1(C)C2CCC1CC(OC(=O)C(CO)c1ccccc1)C2` (configuration not stated), the activation in [1] was -2.46% (inactive) and -16.7% (inactive). For the same compound, the Potency entry in [2], in assay [3] and in assay [4] was “inactive” in each case.
Turning to `CCCN(CCC)C1Cc2cc(OC)c(OC)cc2C1`, the activation in [1] was -2.4% (inactive). Further, the Potency result in assay [2], in [3] and in assay [4] was “inactive” in each case.
Take `O=c1[nH]oc2c1CCNC2`: in [1], the activation was -18.6% (inactive) and 14.5% (inactive). Also, the Potency result in [2], in assay [3] and in assay [4] was “inactive” each time.
Usually viability stands for a read-out of living cells in per cent, often relative to untreated cells. As for `CC[C@@H](C(N)=O)N1CCCC1=O`, the activation in assay [1] is 0.54% (inactive). In addition, the Potency result in [2], in [3], in [4], in assay [6], in assay [7] and in [8] was “inactive” in each case. Further, the Potency entry in assay [9] and in assay [14] was “inactive” each time. For the same compound, the viability in assay [5] is 108% (inactive).
As to `CN1C2CCC1CC(OC(=O)c1cc(Cl)cc(Cl)c1)C2` (configuration not stated), in assay [1], the activation is -57.3% (inactive). Further, the Potency entry in [2], in [3] and in [4] was “inactive” throughout.
For `CN(C(=O)Cc1ccc(Cl)c(Cl)c1)C(CN1CCCC1)c1cccc(OCC(=O)O)c1` (configuration not stated), the activation in [1] was -43.2% (inactive). For the same compound, the Potency entry in assay [2], in assay [3] and in assay [4] was “inactive” each time.
In the case of `CCNC(=O)[C@H]1O[C@@H](n2cnc3c(N)ncnc32)[C@H](O)[C@@H]1O`, in assay [1], the activation was 1.33% (inactive). Besides, the Potency result in assay [2], in assay [3] and in assay [4] was “inactive” in each case.
As for `CN1C2CCC1CC(OC(c1ccccc1)c1ccccc1N)C2` (configuration not stated), in [1], the activation was -67.5% (inactive). In addition, the Potency result in assay [2], in assay [3] and in [4] was “inactive” in each case.
`CC(=O)NBr`: the activation in [1] is -8.24% (inactive). In addition, the Potency result in [2], in assay [3] and in [4] was “inactive” in each case.
In the case of `CCCCc1ccc(C(=O)O)nc1`, in [1], the activation was 16.6% (inactive). Also, the Potency result in assay [3] and in [4] was “inactive” in each case.
With `Cc1[nH]c2ccc(O)cc2c1CCN`, in assay [1], the activation is -25.5% (inactive). For the same compound, the Potency result in assay [3] and in assay [4] was “inactive” each time.
Turning to `Clc1cnc(Oc2ccc(Oc3ncc(Cl)cc3Cl)cc2)c(Cl)c1`, the activation in [1] is -22.6% (inactive). The Potency result in assay [3] and in assay [4] was “inactive” throughout.
For `NC(=O)CI`, the activation in assay [1] is 22% (inactive). Moreover, the Potency was 5.01 µM (active) in assay [3], 28.3 µM (active) in [13], 6.34 µM (active) in assay [10] and 20.1 µM (active) in [15].
In the case of `O=C1CC[C@@]2(O)C3Cc4ccc(O)c5c4C2(CCN3CC2CC2)[C@H]1O5` (some centres not stated), the activation in assay [1] was -10.4% (inactive). Moreover, in assay [3], the Potency entry is “inactive”.
Consider `NC(C(=O)O)c1cc(=O)[nH]o1` (configuration not stated), for which the activation in assay [1] was -10.1% (inactive). Also, the Potency result in [3] was “inactive”.
For the compound `NCC(CP(=O)(O)O)c1ccc(Cl)cc1` (configuration not stated), in assay [1], the activation is -1.72% (inactive). For the same compound, the Potency result in [3] and in assay [4] was “inactive” in each case.
Regarding `C[N+]1(C)CCOC(O)(c2ccc(-c3ccc(C4(O)C[N+](C)(C)CCO4)cc3)cc2)C1` (configuration not stated), in [1], the activation was 14.5% (inactive). Also, the Potency entry in [3] and in [13] was “inactive” each time. The Potency in assay [11] is 12.7 µM (active).
Regarding `CCCC[N+]1(C)C2CC(OC(=O)[C@H](CO)c3ccccc3)CC1C1OC12` (some centres not stated), the activation in assay [1] is -8.28% (inactive). In addition, the Potency result in assay [3] and in [4] was “inactive” each time.
For `OCc1cnc[nH]1`, in assay [1], the activation is -9.48% (inactive). For the same compound, in assay [3], the Potency entry is “inactive”.
Take `CN(N=O)c1cc(O)ccc1O`: the activation in assay [1] is -33.2% (inactive). The Potency in [3] is 0.794 µM (active); in assay [13], 2.25 µM (active); in assay [10], 0.634 µM (active); in [4], 0.282 µM (active); in assay [15], 2.25 µM (active). In addition, the Potency entry in assay [12] was “inactive”.
As for `O=C(N[C@H]1CN2CCC1CC2)c1ccc(Cl)cc1`, the activation in assay [1] is 0.903% (inactive) and 6.33% (inactive) and -27.4% (inactive). Also, the Potency entry in [3], in assay [16], in [4], in assay [17], in assay [18] and in assay [6] was “inactive” each time. Moreover, the Potency entry in assay [9] and in assay [14] was “inactive” in each case. Besides, in [5], the viability is 112% (inactive).
Turning to `Oc1ccc2c3c1O[C@H]1c4[nH]c5ccccc5c4C[C@@]4(O)C(C2)N(CC2CC2)CCC314` (some centres not stated), the activation in [1] was -38.9% (inactive). Besides, the Potency result in [3] is “inactive”.
Take `C=CCN1CC[C@]23CCCCC2[C@H]1Cc1ccc(O)cc13` (some centres not stated): the activation in assay [1] was -35.3% (inactive). The Potency entry in [3] and in assay [4] was “inactive” in each case.
